# Screens as filed in PubChem BioAssay.
# The list is not random: actives were taken first. Their share in the collection is about 3.4%.
# HSF1 inh – HSF1 inhibition | NIH3T3-HGL HSE-luciferase, MG132-induced, luminescence 8 h; stronger effect = lower value | activity change, negative = inhibition, % at 7.5 µM (by protocol) | 300,000 compounds, 0.77% hits;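 active = more than half of replicate wells show activity change below -50%, luminescence cut by over half; inconclusive = some wells, but at most half, below -50%; inactive = no replicate well below -50%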;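 note: luciferase reports HSF-1 transcriptional activity via heat shock element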
# HSF1 activator – increases HSF-1 driven luciferase reporter signal; NIH3T3-HGL HSF-1 luciferase reporter, MG132, 8 h; 100% = twice DMSO control signal; activation, % at 9 µM; 300,000 compounds, 1.7% hits;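 active = mean replicate activation of at least 50% with a set share of replicates each reaching 50%; inconclusive = only one of those two conditions met; inactive = mean below 50% and too few replicates reaching it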
# Vif inh – blocks HIV Vif function. HEK293T cells, Vif self-association by quenched fluorescence, imaging, 24 h. inhibition, % at 7.49 µM. 340,000 compounds, 0.35% hits. AID 602346; in the data active = inhibition above about 50%, passing the limit was not always enough; inconclusive = no clear call, values can overlap the other calls; inactive = below about 31%
# esBAF inh – SWI/SNF esBAF complex inhibition. mouse ES cells, Bmi1-luciferase knock-in reporter, 24 h; 100% = twice the neutral-well signal. AID 602393. reporter increase, % at 12.5 µM. 350,000 compounds, 2% hits; in the data active = activation above about 40%; inconclusive = no clear call, values can overlap the other calls;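 note: a rise in the Bmi1 reporter signal indicates esBAF inhibition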
# Numbers stand for hits; . = inactive; ? = inconclusive; / = no result given.
SMILES,HSF1 inh,HSF1 activator,Vif inh,esBAF inh
C[C@H](CO)N1C[C@H](C)[C@@H](CN(C)C(=O)Nc2ccc(F)cc2)Oc2c(NC(=O)NC3CCCCC3)cccc2C1=O,/,/,/,.
Cc1ccc(-n2ncc3c(NNC(=O)c4ccco4)ncnc32)cc1C,.,.,.,.
Cc1cc2c(=O)n(Cc3ccco3)c(SCC(=O)c3ccc(Cl)s3)nc2s1,.,78,.,.
Cc1ccc(NC(=O)c2ccc(OCC3CCCO3)cc2)c(C)c1 (configuration not stated),.,.,.,/
Cc1ccc(/C=C2\CCOC2=O)cc1,.,.,.,.
COc1ccc(NC(=O)Nc2ccc3c(c2)C(=O)N([C@H](C)CO)C[C@H](C)[C@H](CN(C)CC2CC2)OCCCC[C@H](C)O3)cc1,/,/,/,.
Oc1ccccc1/C=N/Nc1nn[nH]n1,-74.7,.,.,.
CCCNC(=O)C[C@@H]1CC[C@H]2[C@@H](COc3ccc(NC(=O)c4cccc(C(F)(F)F)c4)cc3C(=O)N2C)O1,/,/,/,.
Cc1cc(C)cc(NC(=O)CCc2c(C)nn(-c3ccc(N4CCCCC4)nn3)c2C)c1,.,.,.,67.6
CC(C)c1ccc(OCC(=O)NC(=S)Nc2ccc3c4c(cccc24)CC3)cc1,.,68,.,.
Cc1ccc(NC(=O)CCc2c(C)nn(-c3ccc(N4CCOCC4)nn3)c2C)cc1F,.,.,.,52.6
CC(=NNc1ccc([N+](=O)[O-])cn1)c1ccccc1,/,/,.,88.5
CCn1c(=O)c([N+](=O)[O-])c(Cl)c2ccccc21,.,313,.,/
CCc1ccc(C(O)c2ncc(-c3cccc(F)c3)[nH]2)cc1 (configuration not stated),/,/,.,87.0
C[C@H](CO)N1C[C@H](C)[C@H](CN(C)C(=O)Nc2ccccc2)Oc2c(NS(=O)(=O)c3cccs3)cccc2C1=O,/,/,/,.
COC(=O)c1ccc2nc(NC(=O)C(C)(C)C)sc2c1,-55.3,.,.,/
CCCN(C)C[C@H]1OCCCC[C@@H](C)Oc2ccc(NS(=O)(=O)c3cn(C)cn3)cc2C(=O)N([C@H](C)CO)C[C@@H]1C,/,/,/,.
CCCNC(=O)C[C@@H]1CC[C@H]2[C@@H](COc3ccc(NC(=O)c4cccc(OC)c4)cc3C(=O)N2C)O1,/,/,/,.
CCCN(Cc1ccc(C)cc1)C(=O)c1ccc(CNS(=O)(=O)c2ccc(C(C)=O)cc2)cc1,/,/,.,62
COc1ccc(-n2c(=S)[nH]c3cc(C(=O)NC4CCCCC4)ccc3c2=O)c(OC)c1,.,60,.,.
Nc1ccc(N2CCN(CCCCN3C(=O)C4CCCN4C3=O)CC2)cc1 (configuration not stated),.,.,.,/
COCC#Cc1cnc2c(c1)C(=O)N([C@H](C)CO)C[C@H](C)[C@@H](CN(C)Cc1ccccc1F)O2,/,/,/,.
CCCC(=O)n1nc(-c2ccc(Cl)cc2)nc1SC,.,.,.,.
Cc1ccccc1CC(=O)NC1CCCc2ccccc21 (configuration not stated),.,65,.,.
CCOC(=O)N1CCN(S(=O)(=O)c2ccc3c(c2)NC(=O)CO3)CC1,/,/,.,.
SMILES,HSF1 inh,HSF1 activator,Vif inh,esBAF inh
CN(C)c1ccc(NC(=O)c2sc(SCC(=O)Nc3nccs3)nc2N)cc1,.,.,.,53
COc1ccc(S(=O)(=O)N(C)C[C@@H]2OCCCC[C@@H](C)Oc3ccc(NS(=O)(=O)c4c(C)noc4C)cc3C(=O)N([C@@H](C)CO)C[C@H]2C)cc1,/,/,/,.
COc1ccc(C/C(C)=N/NC(=S)Nc2ccccc2)cc1,.,.,.,60
CCOC(=O)c1c(N2CCCCC2)c2ccccc2[nH]c1=O,-59,.,.,/
O=[N+]([O-])c1ccc(NN=Cc2cccc3ccccc23)nc1,/,/,.,/
O=Nc1c(-c2c(O)[nH]c3cc(Br)ccc23)[nH]c2ccccc12,.,.,.,111
C[C@@H]1CN([C@H](C)CO)S(=O)(=O)c2ccc(Br)cc2O[C@H]1CN(C)Cc1ccccc1,/,/,/,.
O=c1c2ccccc2nnn1CSc1ncnc2ccccc12,.,112,/,/
Cc1nc2ccc(NC(=O)COc3ccccc3C)cc2s1,.,.,.,.
C[C@@H]1CN([C@H](C)CO)C(=O)c2cccc(NC(=O)C3CCCCC3)c2O[C@@H]1CN(C)C(=O)Nc1ccc2c(c1)OCO2,/,/,/,.
CCCC(C(=O)NC(C)(C)C)N(C(=O)c1snc(C(N)=O)c1N)c1ccc2c(c1)OCCO2 (configuration not stated),-74,.,.,.
O=C(C[C@H]1CC[C@H]2[C@@H](COC[C@@H](O)CN2C(=O)Nc2ccc(C(F)(F)F)cc2)O1)NCCc1ccncc1,/,/,/,.
C/C(N)=C(/C#N)C(=O)CSc1nnc(-c2ccc3c(c2)OCO3)o1,.,75.8,.,.
COc1ccc(-c2nnc(-c3cc4ccccc4oc3=O)o2)cc1,.,.,.,.
Cc1nn(-c2ccccc2)c(N)c1N=Nc1ccc2ccccc2c1,.,78,.,?
O=C(N/N=C/c1ccccc1Cl)c1ccc(F)cc1,.,56,?,.
COCC(=O)Nc1ccc2c(c1)OC[C@H](C)N(Cc1cccc(F)c1)C[C@H](C)[C@H](OC)CN(C)C2=O,/,/,/,.
O=Cc1cccc(OCc2cccc3ccccc23)c1,.,.,.,66.5
Cc1ccc(SCC(=O)N/N=C/c2ccco2)cc1,.,58.8,.,.
